Among the data in PubChem BioAssay (EPA / NIEHS) are outcome and AC50 values, retold here.

Activity calls are given as the source filed them. The calls were made as follows: active = hit-call score of the fitted dose curve at least 0.9, where 1 is the maximum; inactive = score below 0.9.

Read-out in experiment [1]: TIMP metallopeptidase inhibitor 1 (TIMP1), TIMP1 (gene 7076)
Nature of the experiment: BSK_hDFCGF_TIMP1: BioMAP Diversity Plus: hDFCGF Assay for TIMP metallopeptidase inhibitor 1 (TIMP1) Biomarker Activity (AID 2283062). The following applies: primary human foreskin fibroblasts; actives raise or lower the signal. The method in brief:
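TIMP-1 measured by ELISA 24 h after chemical dosing of primary human skin fibroblasts, with gain or loss fitted relative to DMSO. Parallel SRB staining (560 nm) monitored overt cytotoxicity.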

Read-out in experiment [2]: Monokine induced gamma interferon (MIG), CXCL9 (gene 4283)
Kind of experiment: BSK_hDFCGF_MIG: BioMAP Diversity Plus: hDFCGF Assay for Monokine induced gamma interferon (MIG) Biomarker Activity (AID 2283063). The settings on record: primary human foreskin fibroblasts; actives raise or lower the signal. The method in brief:
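Human primary foreskin fibroblasts in the hDFCGF system, exposed to test chemical for 24 h; MIG measured by ELISA. Bidirectional curve fitting against DMSO negative control as activity baseline.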

Read-out in experiment [3]: Plasminogen activator inhibitor-1 (PAI1), SERPINE1 (gene 5054)
Nature of the experiment: BSK_hDFCGF_PAI1: BioMAP Diversity Plus: hDFCGF Assay for Plasminogen activator inhibitor-1 (PAI1) Biomarker Activity (AID 2283066). The following applies: primary human foreskin fibroblasts; actives raise or lower the signal. The method in brief: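 Human foreskin fibroblast primary cells, 24 h chemical exposure; PAI-1 measured by ELISA. Bidirectional fitting relative to DMSO; parallel cultures stained with SRB for total protein to flag overt cytotoxicity.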

Read-out in experiment [4]: Intercellular Adhesion Molecule 1 (ICAM1), ICAM1 (gene 3383)
Kind of experiment: BSK_KF3CT_ICAM1: BioMAP Diversity Plus: KF3CT Assay for Intercellular Adhesion Molecule 1 (ICAM1) Biomarker Activity (AID 2283067). The settings on record: primary human keratinocytes with fibroblasts; actives raise or lower the signal. The method in brief:
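Cell-surface ICAM-1 was measured by ELISA 24 h after dosing primary human skin keratinocytes co-cultured with fibroblasts. Parallel SRB staining tracked overt cytotoxicity. Gain or loss of signal was fitted relative to DMSO.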

Read-out in experiment [5]: Interferon-gamma inducible Protein 10 (IP10), CXCL10 (gene 3627)
Kind of experiment: BSK_KF3CT_IP10: BioMAP Diversity Plus: KF3CT Assay for Interferon-gamma inducible Protein 10 (IP10) Biomarker Activity (AID 2283068). The settings on record: primary human keratinocytes with fibroblasts; actives raise or lower the signal. The method in brief:
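Signal is secreted/surface IP-10 by ELISA in a human primary skin co-culture of keratinocytes and foreskin fibroblasts, taken 24 h post-dosing; DMSO served as negative control.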

The nature of experiment [6]: BSK_KF3CT_SRB: Viability Assessment in the BioMAP Diversity Plus: KF3CT Assay (AID 2283069).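 Also: total protein by sulforhodamine B staining as a cytotoxicity measure; read 24 h after compound addition.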 The following applies: primary human keratinocytes with fibroblasts. The method in brief: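 Human primary keratinocyte plus foreskin fibroblast co-culture exposed to chemicals for 24 h. Total protein measured by 0.1% sulforhodamine B staining after 10% TCA fixation, read at 560 nm; bidirectional fitting versus DMSO baseline.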

Read-out in experiment [7]: Interleukin-1 alpha (IL1a), IL1A (gene 3552)
Kind of experiment: BSK_KF3CT_IL1a: BioMAP Diversity Plus: KF3CT Assay for Interleukin-1 alpha (IL1a) Biomarker Activity (AID 2283070). The settings on record: primary human keratinocytes with fibroblasts; actives raise or lower the signal. The method in brief:
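Human keratinocyte plus foreskin fibroblast primary co-culture, sampled 24 h after chemical dosing. IL-1a measured by ELISA; responses fitted bidirectionally against DMSO baseline (negative control), so gain or loss of signal both count.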

Read-out in experiment [8]: TIMP metallopeptidase inhibitor 2 (TIMP2), TIMP2 (gene 7077)
Kind of experiment: BSK_KF3CT_TIMP2: BioMAP Diversity Plus: KF3CT Assay for TIMP metallopeptidase inhibitor 2 (TIMP2) Biomarker Activity (AID 2283071). The settings on record: primary human keratinocytes with fibroblasts; actives raise or lower the signal. The method in brief:
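Co-culture of human primary keratinocytes and foreskin fibroblasts, measured 24 h after chemical dosing. TIMP-2 quantified by ELISA and fitted in both directions relative to DMSO. Cytotoxicity checked in parallel cultures by SRB total-protein staining.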

Read-out in experiment [9]: Transforming growth factor beta 1 (TGFb1), TGFB1 (gene 7040)
Nature of the experiment: BSK_KF3CT_TGFb1: BioMAP Diversity Plus: KF3CT Assay for Transforming growth factor beta 1 (TGFb1) Biomarker Activity (AID 2283072). The following applies: primary human keratinocytes with fibroblasts; actives raise or lower the signal. The method in brief:
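Human keratinocyte/foreskin fibroblast co-culture; TGF-b1 measured by ELISA 24 h after dosing, fitted bidirectionally versus DMSO. Cytotoxicity checked in parallel cultures by total protein (SRB staining, 560 nm).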

Read-out in experiment [10]: C-C motif chemokine 2 (Homo sapiens) (UniProt P13500)
Nature of the experiment: BSK_KF3CT_MCP1: BioMAP Diversity Plus: KF3CT Assay for Monocyte Chemoattractant Protein 1 (MCP1/CCL2) Biomarker Activity (AID 2283073). The following applies: primary human keratinocytes with fibroblasts; actives raise or lower the signal. The method in brief: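 ELISA read-out of MCP-1, 24 h post-dose, in primary human skin keratinocytes co-cultured with fibroblasts. Parallel SRB staining monitors cytotoxicity; changes fitted both directions relative to DMSO.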

Read-out in experiment [11]: Matrix Metallopeptidase 9 (MMP9), MMP9 (gene 4318)
Kind of experiment: BSK_KF3CT_MMP9: BioMAP Diversity Plus: KF3CT Assay for Matrix Metallopeptidase 9 (MMP9) Biomarker Activity (AID 2283074).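 As to AC50: MMP9 protein level quantified by ELISA in the co-culture.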 The following applies: primary human keratinocytes with fibroblasts; actives raise or lower the signal. The method in brief: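 Keratinocyte plus foreskin fibroblast human primary skin co-culture was dosed with chemical and MMP-9 was quantified by ELISA 24 h later. Bidirectional curve fitting used DMSO as negative control and activity baseline.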

Read-out in experiment [12]: urokinase plasminogen activator (uPA), PLAU (gene 5328)
Kind of experiment: BSK_KF3CT_uPA: BioMAP Diversity Plus: KF3CT Assay for urokinase plasminogen activator (uPA) Biomarker Activity (AID 2283075). The settings on record: primary human keratinocytes with fibroblasts; actives raise or lower the signal. The method in brief: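 Human keratinocyte plus foreskin fibroblast primary co-culture exposed to chemical for 24 h. uPA levels were quantified by ELISA, and activity was fitted bidirectionally against a DMSO negative-control baseline.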

Read-out in the next experiment: CD40, CD40 (gene 958)
Kind of experiment: BSK_LPS_CD40: BioMAP Diversity Plus: LPS Assay for CD40 Biomarker Activity (AID 2283076). The settings on record: primary human HUVEC with PBMC; actives raise or lower the signal. The method in brief: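 In the LPS system of human endothelial cells with peripheral blood mononuclear cells, CD40 levels were read by ELISA 24 h post-treatment. Signal changes in either direction were fitted against the DMSO baseline, with parallel SRB protein staining.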

Read-out in experiment [13]: E-selectin (Homo sapiens) (UniProt P16581)
Nature of the experiment: BSK_LPS_Eselectin: BioMAP Diversity Plus: LPS Assay for Eselectin Biomarker Activity (AID 2283077). The settings on record: primary human HUVEC with PBMC; actives raise or lower the signal. The method in brief:
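E-selectin ELISA on LPS-stimulated endothelial cell/PBMC co-cultures, read 24 h post-treatment; gains and losses fitted against DMSO. Parallel SRB staining (0.1% SRB after 10% TCA fixation, 560 nm) flags overt cytotoxicity.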

Read-out in experiment [14]: Interleukin-8 (IL8), CXCL8 (gene 3576)
Nature of the experiment: BSK_LPS_IL8: BioMAP Diversity Plus: LPS Assay for Interleukin-8 (IL8) Biomarker Activity (AID 2283078). The following applies: primary human HUVEC with PBMC; actives raise or lower the signal. The method in brief: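 ELISA read-out of IL-8 after 24 h chemical treatment of LPS-activated endothelial/PBMC human primary co-cultures. Changes either up or down relative to DMSO; overt cytotoxicity checked by sulforhodamine B staining in parallel wells.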

Experiment [15] can be described thus: BSK_LPS_SRB: Viability Assessment in the BioMAP Diversity Plus: LPS Assay (AID 2283079).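 Also: total protein by sulforhodamine B absorbance as a cytotoxicity measure; measured one day after compound addition.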 The settings on record: primary human HUVEC with PBMC. The method in brief:
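SRB viability endpoint: cells fixed with 10% TCA, stained with 0.1% SRB, read at 560 nm, 24 h post-dose. HUVEC/PBMC co-culture; signal change in either direction scored relative to DMSO.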

Read-out in experiment [16]: Interleukin-1 alpha (IL1a), IL1A (gene 3552)
Nature of the experiment: BSK_LPS_IL1a: BioMAP Diversity Plus: LPS Assay for Interleukin-1 alpha (IL1a) Biomarker Activity (AID 2283080). The settings on record: primary human HUVEC with PBMC; actives raise or lower the signal. The method in brief:
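Readout is IL-1a level by ELISA, 24 h post-dose, fitted as gain or loss relative to DMSO. System: LPS-activated human primary co-culture of vascular endothelium and peripheral blood mononuclear cells, with parallel SRB total-protein cytotoxicity.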

Read-out in experiment [17]: Monocyte Chemoattractant Protein-1 (MCP1), CCL2 (gene 6347)
Kind of experiment: BSK_LPS_MCP1: BioMAP Diversity Plus: LPS Assay for Monocyte Chemoattractant Protein-1 (MCP1) Biomarker Activity (AID 2283081).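 As to AC50: secreted MCP-1 protein quantified by ELISA in culture supernatant.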 The following applies: primary human HUVEC with PBMC; actives raise or lower the signal. The method in brief:
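Secreted MCP-1 read by ELISA at 24 h post-dosing in an LPS-activated co-culture of endothelial cells with peripheral blood mononuclear cells. Fits run in both directions, DMSO as baseline; parallel SRB staining tracks overt cytotoxicity.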

Read-out in experiment [18]: Vascular cell adhesion molecule 1 (VCAM1), VCAM1 (gene 7412)
Kind of experiment: BSK_hDFCGF_VCAM1: BioMAP Diversity Plus: hDFCGF Assay for Vascular cell adhesion molecule 1 (VCAM1) Biomarker Activity (AID 2283065).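 Also: VCAM-1 protein level quantified by ELISA after 24 h chemical exposure.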 The settings on record: primary human foreskin fibroblasts; actives raise or lower the signal. The method in brief: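 ELISA readout of VCAM-1 on human dermal fibroblast primary cultures, 24 h after chemical exposure. Gain or loss of signal fitted in both directions against DMSO baseline.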

A word on the AC50: it is the midpoint of the concentration-response curve, whichever way the signal moves.

Sequence of E-selectin (Homo sapiens) (P16581 whole entry, looked up): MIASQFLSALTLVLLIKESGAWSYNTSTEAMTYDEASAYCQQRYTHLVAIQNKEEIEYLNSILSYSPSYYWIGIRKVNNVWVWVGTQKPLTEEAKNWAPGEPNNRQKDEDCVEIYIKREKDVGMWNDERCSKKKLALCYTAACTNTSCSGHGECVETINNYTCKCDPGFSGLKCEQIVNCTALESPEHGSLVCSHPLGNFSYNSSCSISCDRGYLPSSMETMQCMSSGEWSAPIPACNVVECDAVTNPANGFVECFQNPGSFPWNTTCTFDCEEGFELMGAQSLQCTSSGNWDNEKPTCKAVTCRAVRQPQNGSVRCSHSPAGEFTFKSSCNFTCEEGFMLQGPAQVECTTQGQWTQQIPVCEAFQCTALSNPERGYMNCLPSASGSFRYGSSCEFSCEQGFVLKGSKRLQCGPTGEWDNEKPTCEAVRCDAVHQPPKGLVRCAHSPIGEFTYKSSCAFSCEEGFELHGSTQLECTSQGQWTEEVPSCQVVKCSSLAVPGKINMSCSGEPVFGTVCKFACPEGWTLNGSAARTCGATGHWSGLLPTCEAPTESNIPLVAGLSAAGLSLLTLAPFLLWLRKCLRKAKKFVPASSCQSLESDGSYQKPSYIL

As to `COC(=O)Nc1nc2ccccc2[nH]1`, the outcome in [1], in experiment [2], in [3], in experiment [4], in experiment [5] and in experiment [6] was inactive. The outcome in experiment [7], in [8], in experiment [9], in experiment [10], in experiment [11] and in experiment [12] was inactive. Further, the outcome was “inactive” with CD40, CD40 (gene 958); “inactive” in experiment [13]; “inactive” in experiment [14]; “inactive” in [16]; “inactive” in experiment [17]. In experiment [15], the AC50 is 10.5 µM (active).
Consider `Oc1ccc2ccc3cccc4ccc1c2c34`, for which the outcome in [1], in [4], in experiment [6], in [10] and in [12] was inactive. Further, the AC50 in [2] is 7.57 µM (active); in experiment [3], 22.5 µM (active); in experiment [5] it was 26.7 µM (active); in experiment [7], 20 µM (active); in [8] it was 31.3 µM (active); in experiment [9], 31.7 µM (active). Further, the AC50 is 15.3 µM (active) in experiment [11]; 20 µM (active) with CD40, CD40 (gene 958); 31.4 µM (active) in experiment [13]; 30.5 µM (active) in experiment [14]; 32 µM (active) in [15]; 29.2 µM (active) in [16]. Also, the AC50 in [17] is 29.7 µM (active).
Consider `O=C(O)C1C2CCC(O2)C1C(=O)O` (stereo not drawn), for which the outcome in experiment [1], in [2], in experiment [4], in experiment [5], in [6] and in experiment [7] was inactive. For the same molecule, the outcome in experiment [8] was “inactive”; in experiment [9], “inactive”; in experiment [10], “inactive”; in [12] it was “inactive”; with CD40, CD40 (gene 958), “inactive”; in experiment [13], “inactive”. In addition, the result in experiment [14] and in experiment [17] was inactive. Further, the AC50 in experiment [3] was 6.83 µM (active); in [11], 28.7 µM (active); in experiment [15], 18.6 µM (active); in experiment [16], 18.6 µM (active).
For the molecule `O=P(OCCCl)(OCCCl)OCCCl`, the outcome in [1], in [2], in experiment [3], in experiment [4], in experiment [5] and in [6] was inactive. For the same molecule, the result in [7], in [8], in experiment [9], in experiment [10], in experiment [11] and in experiment [12] was inactive. In addition, the outcome in the experiment with CD40, CD40 (gene 958) is “inactive”; in experiment [13] it was “inactive”; in [14] it was “inactive”; in experiment [15], “inactive”; in [16] it was “inactive”; in experiment [17], “inactive”.
`CC(C)COC(=O)c1ccccc1C(=O)OCC(C)C`: the result in experiment [1], in experiment [2], in experiment [3], in experiment [4], in experiment [5] and in [6] was inactive. Moreover, the outcome in experiment [7], in experiment [8], in [9], in experiment [10], in experiment [11] and in [12] was inactive. Besides, the outcome with CD40, CD40 (gene 958) was “inactive”; in [13], “inactive”; in experiment [14], “inactive”; in experiment [15], “inactive”; in experiment [16], “inactive”; in experiment [17] it was “inactive”.
As to `CCCCOC(=O)c1ccccc1C(=O)OCc1ccccc1`, the outcome in experiment [1], in [2], in experiment [4], in experiment [5], in experiment [6] and in experiment [7] was inactive. In addition, the outcome was “inactive” in experiment [8]; “inactive” in experiment [9]; “inactive” in experiment [10]; “inactive” in [11]; “inactive” in experiment [12]; “inactive” with CD40, CD40 (gene 958). Further, the result in experiment [13], in experiment [14], in [15], in experiment [16] and in experiment [17] was inactive. Also, the AC50 in [18] is 20 µM (active).
